Measurements from PubChem BioAssay (NCATS).
Results filed as inconclusive are left out. The source made the active and inactive calls. Calls follow the shape of the dose curve; as a rule, active = well fitted cell-killing curve with a large enough effect; inconclusive = small, poorly fitted or top-dose-only effect, or effect the other way; inactive = flat fitted curve, though single readings scatter.

Legend:
Test in all cases: Primary qHTS to identify gynecologic anti-cancer compounds using libraries of approved drugs and bioactive compounds (AID 1345084); also: nearly all actives have a fitted effect of over 55% in size
[1] = system: C33A; settings: Gynecologic cancer cell panel viability, ATPlite luminescence, 48 h; series mostly up to 57.5 µM
Method in brief: (§1)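 In this quantitative HTS, cell killing is estimated from loss of ATP-dependent luciferase light. Cells see five compound concentrations over a 48 h exposure.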

[2] = system: CAOV3; settings: Gynecologic cancer cell panel viability, ATPlite luminescence, 48 h; series mostly up to 57.5 µM
Method in brief: as §1

[3] = system: CASKI; settings: Gynecologic cancer cell panel viability, ATPlite luminescence, 48 h; series mostly up to 57.5 µM
Method in brief: as §1

[4] = system: Es-2; settings: Gynecologic cancer cell panel viability, ATPlite luminescence, 48 h; series mostly up to 57.5 µM
Method in brief: as §1

[5] = system: HeLa; settings: Gynecologic cancer cell panel viability, ATPlite luminescence, 48 h; series mostly up to 57.5 µM
Method in brief: as §1

[6] = system: Hek293T; settings: Gynecologic cancer cell panel viability, ATPlite luminescence, 48 h, control line for the selectivity index; series mostly up to 57.5 µM
Method in brief: as §1

[7] = system: JEG-3; settings: Gynecologic cancer cell panel viability, ATPlite luminescence, 48 h; series mostly up to 57.5 µM
Method in brief: as §1

[8] = system: OV90; settings: Gynecologic cancer cell panel viability, ATPlite luminescence, 48 h; series mostly up to 57.5 µM
Method in brief: as §1

[9] = system: PA-1; settings: Gynecologic cancer cell panel viability, ATPlite luminescence, 48 h; series mostly up to 57.5 µM
Method in brief: as §1

[10] = system: SKOV3; settings: Gynecologic cancer cell panel viability, ATPlite luminescence, 48 h; series mostly up to 57.5 µM
Method in brief: as §1

[11] = system: Tov-21-G; settings: Gynecologic cancer cell panel viability, ATPlite luminescence, 48 h; series mostly up to 57.5 µM
Method in brief: as §1

[12] = system: Tov112D; settings: Gynecologic cancer cell panel viability, ATPlite luminescence, 48 h; series mostly up to 57.5 µM
Method in brief: as §1
% is scaled to controls: 0 for no effect and ±100 for the full control effect.

COC(=O)/C=C/C12COC(C)(C)C1C(O)C(OC(C)=O)C1(C)C2CCC2(C)C(c3ccoc3)OC(=O)C3OC321 (stereo not given)
inactive: Potency [1] | Potency [2] | Potency [3] | Potency [4] | Potency [5] | Potency [6] | Potency [7] | Potency [8] | Potency [9] | Potency [10] | Potency [11] | Potency [12]

CCc1cccc(CC)c1NC(=O)c1nn(C)c2c1CCc1cnc(Nc3ccc(C(=O)NC4CCN(C)CC4)cc3OC(F)(F)F)nc1-2
inactive: Potency [1] | Potency [2] | Potency [3] | Potency [4] | Potency [5] | Potency [6] | Potency [7] | Potency [8] | Potency [9] | Potency [10] | Potency [11] | Potency [12]

CC(=O)O[C@@H]1[C@@H](O)[C@H](C)O[C@@H](O[C@H]2[C@@H]3C=CO[C@@H](O[C@@H]4O[C@H](CO)[C@@H](O)[C@H](O)[C@H]4O)[C@@H]3[C@@]3(CO)O[C@@H]23)[C@@H]1OC(=O)/C=C/c1ccccc1
inactive: Potency [1] | Potency [2] | Potency [3] | Potency [4] | Potency [5] | Potency [6] | Potency [7] | Potency [8] | Potency [9] | Potency [10] | Potency [11] | Potency [12]

CC1CCC2(OC1)OC1CC3C4CC=C5CC(O)CC(O[C@@H]6OC[C@@H](O)[C@H](O)[C@H]6O)C5(C)C4CCC3(C)C1(O)C2C (stereo not given in full)
inactive: Potency [1] | Potency [2] | Potency [3] | Potency [4] | Potency [5] | Potency [6] | Potency [7] | Potency [8] | Potency [9] | Potency [10] | Potency [11] | Potency [12]

Cc1[nH]c2ccccc2c1CCNC(=O)c1ccccc1F
inactive: Potency [1] | Potency [2] | Potency [3] | Potency [4] | Potency [5] | Potency [6] | Potency [7] | Potency [8] | Potency [9] | Potency [10] | Potency [11] | Potency [12]

C[C@@H]1O[C@@H](O[C@H]2[C@H](O)[C@@H](O[C@@H]3O[C@H](CO)[C@@H](O)[C@H](O[C@@H]4O[C@H](CO)[C@@H](O)[C@H](O)[C@H]4O)[C@H]3O)[C@H](O[C@H]3CC[C@@]4(C)C(=CC[C@@H]5C4CC[C@@]4(C)C5C[C@@H]5OC6(CC[C@@](C)(CO[C@@H]7O[C@H](CO)[C@@H](O)[C@H](O)[C@H]7O)O6)[C@@H](C)[C@@H]54)C3)O[C@@H]2CO)[C@H](O)[C@H](O)[C@H]1OC1OC(CO)C(O)C(O)C1O (stereo not given in full)
inactive: activity change, negative = cytotoxicity [1] 0.138% [at 6.55 µM] | activity change, negative = cytotoxicity [2] 7.26% [at 6.55 µM] | activity change, negative = cytotoxicity [3] -16.9% [at 6.55 µM] | activity change, negative = cytotoxicity [4] -3.32% [at 6.55 µM] | activity change, negative = cytotoxicity [5] -0.928% [at 6.55 µM] | activity change, negative = cytotoxicity [6] 3.68% [at 6.55 µM] | activity change, negative = cytotoxicity [7] 1.09% [at 6.55 µM] | activity change, negative = cytotoxicity [8] -1.64% [at 6.55 µM] | activity change, negative = cytotoxicity [9] 10.2% [at 6.55 µM] | activity change, negative = cytotoxicity [10] -3.09% [at 6.55 µM] | activity change, negative = cytotoxicity [11] -0.0744% [at 6.55 µM] | activity change, negative = cytotoxicity [12] 5.26% [at 6.55 µM]

CC(C)CC1NC(=O)C2CC3(O)c4ccccc4NC3N2C1=O (stereo not given)
inactive: Potency [1] | Potency [2] | Potency [3] | Potency [4] | Potency [5] | Potency [6] | Potency [7] | Potency [8] | Potency [9] | Potency [10] | Potency [11] | Potency [12]

C=C1C(=O)OC2CC(C)=C(C(C)CCCO)C(O)C12 (stereo not given)
inactive: Potency [1] | Potency [2] | Potency [3] | Potency [4] | Potency [5] | Potency [6] | Potency [7] | Potency [8] | Potency [9] | Potency [10] | Potency [11] | Potency [12]

CC(=O)O[C@@H]1c2c3c(cc(O)c2C(=O)O[C@@H]1C)O[C@@]1(C)[C@@H](O)C[C@H]2C(C)(C)C(=O)C=C[C@]2(C)[C@@H]1C3
inactive: Potency [1] | Potency [2] | Potency [3] | Potency [4] | Potency [5] | Potency [6] | Potency [7] | Potency [8] | Potency [9] | Potency [10] | Potency [11] | Potency [12]

C=C1CC23CC1CCC2C12OC(=O)C(C)(CCC1O)C2C3C(=O)O (stereo not given)
inactive: Potency [1] | Potency [2] | Potency [3] | Potency [4] | Potency [5] | Potency [6] | Potency [7] | Potency [8] | Potency [9] | Potency [10] | Potency [11] | Potency [12]

CC1=CC(=O)CC(C)(C)[C@H]1/C=C/C(CO)O[C@@H]1O[C@H](CO)[C@@H](O)[C@H](O)[C@H]1O (stereo not given in full)
inactive: Potency [1] | Potency [2] | Potency [3] | Potency [4] | Potency [5] | Potency [6] | Potency [7] | Potency [8] | Potency [9] | Potency [10] | Potency [11] | Potency [12]

C=C1C[C@]23C[C@H]1CC[C@H]2C1=C[C@H]2OC(=O)[C@@](C)([C@H]1[C@@H]3C(=O)O)[C@H]2O
inactive: Potency [1] | Potency [2] | Potency [3] | Potency [4] | Potency [5] | Potency [6] | Potency [7] | Potency [8] | Potency [9] | Potency [10] | Potency [11] | Potency [12]

CC(C)(C)C(=O)CN1C(=O)[C@H](NC(=O)Nc2cccc(C(=O)O)c2)CN(C2CCCCC2)c2ccccc21
inactive: Potency [1] | Potency [2] | Potency [3] | Potency [4] | Potency [5] | Potency [6] | Potency [7] | Potency [8] | Potency [9] | Potency [10] | Potency [11] | Potency [12]

C[C@H]1C(=O)N2c3ccccc3[C@@]3(O)C[C@@H]4C(=O)N[C@](C)(c5nc6ccccc6c(=O)n54)N1[C@@H]23
inactive: Potency [1] | Potency [2] | Potency [3] | Potency [4] | Potency [5] | Potency [6] | Potency [7] | Potency [8] | Potency [9] | Potency [10] | Potency [11] | Potency [12]

CC1(C)CCCC2(C)C1CC=C1C(=O)OC(O)C12O (stereo not given)
inactive: Potency [1] | Potency [2] | Potency [3] | Potency [4] | Potency [5] | Potency [6] | Potency [7] | Potency [8] | Potency [9] | Potency [10] | Potency [11] | Potency [12]
